This is part of a sample that, as a whole, favours compounds with a hit. Of some 83,000 tested, about 20% had one in any assay.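 Step 1: grow cells in 96-well plates. Step 2: add test compound at a single concentration. Step 3: incubate 48 h. Step 4: record percent growth.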 The source made the active and inactive calls. The calls were made as follows: active = growth percent below 10; inactive = the rest.
Test system: MDA-MB-468 breast
Assay: NCI-60 one-dose screen, 48 h (100 = growth as untreated, 0 = no growth, -100 = all killed)
Details: 10 µM unless noted

Compound	growth
Nc1nc(N)c2cc(NCc3ccc(Cl)c(Cl)c3)ccc2n1	-84.7% (active)
O=C1Nc2ccccc2/C1=N/N=C/c1ccc(OC2OC(CO)C(O)C(O)C2O)cc1 (centres undefined)	112% (inactive)
CCOC(=O)/C(O)=C(\C=N\C(=S)Nc1ccc(Cl)c(Cl)c1)C(=O)OCC	102% (inactive)
CC1=C(C)C(=O)C(Nc2ccc(C)cc2)=C(Br)C1=O	-4.77% (active)
COc1cccc(N2CCN(c3ncnc4cc[nH]c34)CC2)c1	18.8% (inactive)
CCCCCCCCCCCC[N+](C)(C)Cc1ccccc1	-26.4% (active)
CN1CCN(CC#CCNC(=O)[C@]23CCC(C)(C)C[C@H]2C2=CC[C@@H]4[C@@]5(C)Cc6c([nH]c7ccccc67)C(C)(C)[C@@H]5CC[C@@]4(C)[C@]2(C)CC3)CC1	91.2% (inactive)
CCCC/C=C/[C@@H]1C[C@H]1CCO	96.1% (inactive)
COc1ccc(-c2csc(NC(=O)CN3CCN(CCO)CC3)n2)cc1NS(=O)(=O)c1cccc2c(N(C)C)cccc12	55.6% (inactive)
Cc1ccc2cnc(N)c(C#Cc3cc(C(=O)Nc4ccc(CN5CCN(C)CC5)c(C(F)(F)F)c4)cnc3C)c2c1	15.5% (inactive)
COc1cc2nc3cc([N+](=O)[O-])ccc3c(Cl)c2cc1OC	10.7% (inactive)
CCS(=O)(=O)Nc1cccc(Nc2c3cccc(C)c3nc3c(C)cccc23)c1OC	37.7% (inactive)
CCc1nnc(CNc2ccc(Cl)cc2)o1	114% (inactive)
C/C=C/C=N/NC(=S)Nc1ccccc1	107% (inactive)
N=C(N)N=Nc1ccc(O)cc1	88% [100 µM] (inactive)
Nc1nonc1-c1nc2ccccc2n1CC(=O)Nc1ccc2c(c1)COC2=O	26.2% (inactive)
NC(=O)C(O)(c1ccccc1)c1ccccc1	95.1% (inactive)
COc1cccc(/C=C(/C)c2ccc3cccc(OC)c3[o+]2)c1O	95.9% (inactive)
CNC(=O)c1cc(N2CCc3cc(NC(=O)Nc4ccc(Cl)c(Cl)c4)ccc32)ccn1	84.5% (inactive)
O=[N+]([O-])c1ccc(-c2cc3c(Nc4ccc(Sc5nc6ccccc6s5)c(Cl)c4)ncnc3s2)cc1	26.1% (inactive)

Compound	growth
Cc1c2ccccc2c(C)c2c1ccc1ccccc12	20.5% (inactive)
N#Cc1nc(-c2ccc(F)cc2)oc1S(=O)(=O)N1CCCCC1	52.7% (inactive)
CN1CCN(CCCOc2cccc3nc(Nc4cc(Cl)cc(Cl)c4)ccc23)CC1	-52.6% (active)
C/C(Cc1ccc(Cl)cc1)=C(/c1ccc(Cl)cc1)c1ccc(OCCN2CCCC2)cc1	66.1% (inactive)
CCN(CC)CCCC(C)N=c1cc(Nc2cc(=NC(C)CCCN(CC)CC)c3cc(OC)ccc3o2)oc2ccc(OC)cc12 (centres undefined)	-76.8% (active)
COc1ccc(-c2cc(NC(=O)Nc3ccc4ncsc4c3)no2)cc1	99.2% (inactive)
O=C(Nc1ccc2ccccc2c1)c1cc2ccccc2cc1O	123% (inactive)
CC(C)CSc1ncnc2nc[nH]c12	104% (inactive)
COc1ccc(/C=C/C(=O)c2cc3c(N)c(C(=O)Nc4cccc5ccccc45)sc3nc2C)cc1	58.5% (inactive)
COc1cc2cc(CN3CCN(c4nccc(-c5ccc6ccccc6c5)n4)CC3)c(=O)[nH]c2cc1OC	51.4% (inactive)
O=[n+]1ccn([O-])c2ccccc21	86.9% (inactive)
CC(=O)OCC1O[C@@H](OC(C)=O)[C@@H](NC(=O)NS(=O)(=O)c2ccccc2)C(OC(C)=O)[C@@H]1OC(C)=O (some centres undefined)	107% (inactive)
C=CCC(CCCC)(C(=O)OCC)C(=O)OCC	107% (inactive)
COc1cnc2c(c1)C(=O)c1c-2n(CCCNC(C)C)c(=O)c2cc(F)ccc12	-63.6% (active)
COc1ccc(C2CC(c3ccc(Cl)cc3)=NN2/C=C2\SC(=S)N(NC(=O)Cc3ccccc3Nc3c(Cl)cccc3Cl)C2=O)cc1 (centres undefined)	75.2% (inactive)
CC(=O)Oc1ccc(N2C(=O)C(Cl)=C(Nc3cccc(C(F)(F)F)c3)C2=O)cc1	96.1% (inactive)
CC(O)CN1CCCCC1 (centres undefined)	104% (inactive)
CN1CCN(Cc2ccc(NC(=O)c3cncc(C#Cc4cnc5ccc(O[C@H]6CCOC6)nn45)c3)cc2C(F)(F)F)CC1	-59.7% (active)
CN1CCN(CCCOc2ccc3ncnc(Nc4ccc(Oc5cccc(C(F)(F)F)c5)c(Cl)c4)c3c2)CC1	-24.2% (active)
